Assay [1] can be described thus: NCI Yeast Anticancer Drug Screen. Data for the rad50 strain (AID 155).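 Also: 0% = growth of vehicle-only cultures of the same strain.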 Conditions: S. cerevisiae rad50 strain growth inhibition; at 50.0 µM; stronger effect = higher value. In a few lines: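 Yeast carrying a defined DNA repair defect were exposed to test compounds, and growth was compared with vehicle-treated controls to give percent inhibition.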
A short description of assay [2]: NCI Yeast Anticancer Drug Screen. Data for the mec2-1 strain (AID 157). Conditions: S. cerevisiae mec2-1 strain, at 50.0 µM, stronger effect = higher value. In outline:
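Using mec2-1 yeast: add compound, measure growth, express inhibition versus vehicle-treated cultures.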

A short description of assay [3]: NCI Yeast Anticancer Drug Screen. Data for the sgs1 mgt1 strain (AID 161).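 Also: 0% = growth of cultures given vehicle only.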 The settings on record: S. cerevisiae sgs1 mgt1 strain, at 50.0 µM, stronger effect = higher value. In outline: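 Yeast cells carrying a defined DNA-repair defect were exposed to test compounds. Growth inhibition was measured relative to vehicle-treated controls.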
Assay [4] can be described thus: NCI Yeast Anticancer Drug Screen. Data for the cln2 rad14 strain (AID 165).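 Also: 0% = growth equal to vehicle treated cultures.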 Conditions: S. cerevisiae cln2 rad14 strain, at 50.0 µM, stronger effect = higher value. In outline: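 Yeast strain cln2 rad14, bearing defects in cell cycle control and DNA repair, serves as the test system; values reflect growth inhibition compared with vehicle.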
A short description of assay [5]: NCI Yeast Anticancer Drug Screen. Data for the bub3 strain (AID 167). Conditions: S. cerevisiae bub3 mutant strain, at 50.0 µM, stronger effect = higher value. In a few lines: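 Compounds were applied to a genetically altered yeast strain carrying a cell-cycle control defect. Growth inhibition was scored against vehicle-treated controls.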
The nature of assay [6]: NCI Yeast Anticancer Drug Screen. Data for the mlh1 rad18 strain (AID 175). Conditions: S. cerevisiae mlh1 rad18 strain growth inhibition; at 50.0 µM; stronger effect = higher value. In outline:
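Steps: expose repair-defective yeast to compound; measure growth; express inhibition against vehicle-treated controls.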

SMILES strings stand for the structures. This is part of a sample that, as a whole, favours compounds with a hit. Of some 79,000 tested, about 15% had one in any assay. Values without a mark were called inactive. Calls of active or inactive are those of the source. Rule as the data show it: active = growth inhibition above about 70%; inactive = the rest.

For `O=c1[nH]c2cc(Cl)ccc2nc1/C=C(\O)c1ccc2ccccc2c1`, the growth inhibition was 27.2% in assay [1]; -5.2% in assay [2]; -6.3% in assay [3]; -3.85% in assay [4]; -16.6% in assay [5]; 25.4% in assay [6].

Consider `CO[Si](CCCN)(OC)OC`, for which the growth inhibition was -0.65% in assay [1]; -44.8% in assay [2]; -13.4% in assay [3]; -8.7% in assay [4]; 11.8% in assay [5]; 35.9% in assay [6].

For the compound `CCCCCCCCCCCc1noc2c1C(=O)C(O)CC2` (stereo unspecified), the growth inhibition in assay [1] was 36.5%; in assay [2], -3.05%; in assay [3], -1.05%; in assay [4] it was 40.4%; in assay [5], -69%; in assay [6], 5.25%.

Consider `CCOC(=O)c1c(-c2ccccc2)c(C)cn1C`, for which the growth inhibition in assay [1] was -16.1%; in assay [2], -26%; in assay [3] it was -24.9%; in assay [4], 11%; in assay [5], -7.75%; in assay [6], 1%.

`CCCCCOc1ccc(C2=C(c3ccccc3)C(=O)C(c3ccccc3)=C2c2ccccc2)cc1`: the growth inhibition in assay [1] was 40.4%; in assay [2], 12.3%; in assay [3] it was 33.5%; in assay [4], 26.9%; in assay [5], -3.15%; in assay [6], 23.4%.

Turning to `O=c1cc(-c2cccc(OC(F)(F)F)c2)[nH]c2cc3c(cc12)OCO3`, the growth inhibition is -6.25% in assay [1]; 2.75% in assay [2]; -5.05% in assay [3]; 13.8% in assay [4]; 19.7% in assay [5]; -24.2% in assay [6].

For the compound `O=C(O)/C(=C\c1cccc(O)c1)c1ccccc1`, the growth inhibition was -19.4% in assay [1]; -30.4% in assay [2]; -16.4% in assay [3]; -6.65% in assay [4]; -3.2% in assay [5]; -6% in assay [6].

`COc1ccc(/C=C(\C)C=C(C#N)C#N)cc1`: the growth inhibition was 45.5% in assay [1]; 39.8% in assay [2]; 52% in assay [3]; 38% in assay [4]; 45.1% in assay [5]; 59.7% in assay [6].

Consider `CCOC(=O)C(NC(=O)c1cccc(Cl)c1)(Nc1ccc(S(=O)(=O)Nc2cc(C)on2)cc1)C(F)(F)F` (stereo unspecified), for which the growth inhibition was 67.2% in assay [1]; 69.3% in assay [2]; 82.3% (active) in assay [3]; 84.7% (active) in assay [4]; 79.2% (active) in assay [5]; 91% (active) in assay [6].

In the case of `CC(C)C(CCN1CCCC1(C)C)(C(N)=O)c1ccccc1` (stereo unspecified), the growth inhibition in assay [1] was -4.85%; in assay [2], -12.6%; in assay [3], -4.2%; in assay [4], -34%; in assay [5], 9.6%; in assay [6] it was 7.75%.

`CCCCCCCCCCCCCCCOc1ccc2ccccc2c1`: the growth inhibition is -11.4% in assay [1]; 8.2% in assay [2]; -5.8% in assay [3]; -27.7% in assay [4]; -7.05% in assay [5]; -35.1% in assay [6].

As for `COc1ccc2cc(C(=O)Nc3ccc(O)c(C(=O)O)c3)ccc2c1OC`, the growth inhibition in assay [1] is -2.2%; in assay [2], 0.5%; in assay [3], -7.6%; in assay [4] it was -10.6%; in assay [5], 2.95%; in assay [6], -22.6%.

Turning to `O=C(O)C(C(=O)O)C(c1ccccc1)c1ccccc1Br` (stereo unspecified), the growth inhibition in assay [1] is 5.15%; in assay [2], 17.1%; in assay [3], 28.1%; in assay [4] it was -184%; in assay [5], 23.9%; in assay [6], 29.5%.

As to `CCOC(=O)c1ccc(OC(=O)Nc2ccccc2)cc1`, the growth inhibition in assay [1] was -2.2%; in assay [2], 6%; in assay [3], 1.15%; in assay [4] it was -12.4%; in assay [5], -2.8%; in assay [6] it was -28.1%.

For `COc1ccc(OC)c(C#N)c1C#N` (tested in a mixture with another compound), the growth inhibition in assay [1] is -25.1%; in assay [2], 5.9%; in assay [3], -0.15%; in assay [4] it was -41.5%; in assay [5], -3.35%; in assay [6] it was -6.75%.

On to `Cc1ccc(S(=O)(=O)N/N=C2/CCCOC2)cc1`, for which the growth inhibition in assay [1] is 16.1%; in assay [2] it was 4.15%; in assay [3], 59.6%; in assay [4], 32.5%; in assay [5], 24.2%; in assay [6], 38%.

`CCO/N=C(\N)c1ccccc1`: the growth inhibition is -8.4% in assay [1]; 1.75% in assay [2]; -2.5% in assay [3]; -18.9% in assay [4]; 0.95% in assay [5]; 3.25% in assay [6].

With `CCC(C(C)O)[N+](=O)[O-]` (stereo unspecified), the growth inhibition in assay [1] is 32.8%; in assay [2], -1.1%; in assay [3] it was 10%; in assay [4], 4.15%; in assay [5] it was 7.25%; in assay [6], 7.75%.

Turning to `COc1ccc(C(=CC2=CC(=O)C3=C(CCCC3)C2=O)c2ccc(OC)cc2)cc1`, the growth inhibition in assay [1] is 19.8%; in assay [2], -4.25%; in assay [3] it was -4.6%; in assay [4] it was -3.7%; in assay [5], 0.55%; in assay [6] it was 7.2%.

In the case of `CC(C)N(C(=O)C12C3C4C5(C(=O)O)C(C1C35I)C42C(=O)O)C(C)C` (stereo unspecified), the growth inhibition is -5.25% in assay [1]; 11.1% in assay [2]; -13.3% in assay [3]; 13.7% in assay [4]; -10.4% in assay [5]; -4.1% in assay [6].

Consider `COc1ccc(I)cc1`, for which the growth inhibition is -1.85% in assay [1]; -15.8% in assay [2]; 3.65% in assay [3]; -2.2% in assay [4]; -3.5% in assay [5]; 2.35% in assay [6].

The values are drawn from PubChem BioAssay (NCI).
